From PubChem BioAssay come the findings set out here.

For orientation: inhibition means the drop in the measured response relative to a control, in per cent.

The target in assay [1] is Nuclear receptor coactivator 3 (Homo sapiens) (UniProt Q9Y6Q9). Put plainly: SRC3 coactivator transcriptional activity inhibitors, confirmation, cell-based, luminescence, quadruplicate (AID 588792;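 active = mean inhibition over 43.08%, the solvent-only control mean plus 3 SD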;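 also: 0% = DMSO treated cells and 100% = gossypol at 36 µM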). Conditions: HEK293 GAL4-SRC3 luciferase reporter, at 3.6 µM, stronger effect = higher value. In general terms: In a reporter assay the amount or activity of a reporter protein is the signal.

Assay [2] has as its system transactivating tegument protein VP16 (Human herpesvirus 1), Gal4-VP16 luciferase reporter. Put plainly: VP16 transactivation inhibitors, counter-screen for SRC3 inhibitor project, cell-based, luminescence, high throughput (AID 588794; in the data active = inhibition above about 30%). Particulars: mammalian cells, VP16-driven luciferase reporter luminescence; at 3.6 µM; stronger effect = higher value.
Assay [3] concerns transactivating tegument protein VP16 (Human herpesvirus 1). As to the kind of experiment: VP16 transactivation reporter inhibitors, counter-screen for SRC2 inhibitor project, cell-based, luminescence, single concentration (AID 652007; in the data active = inhibition above about 36%). Particulars: cell-based VP16 transactivation luciferase reporter, at 8.9 µM, stronger effect = higher value. In general terms: A counterscreen serves to expose hits that act by an unwanted route or on another target.

In assay [4] the target is Nuclear receptor coactivator 2 (Homo sapiens) (UniProt Q15596). Put plainly: SRC2 coactivator transcriptional activity inhibitors, confirmation, cell-based, luminescence, HEK293, triplicate (AID 652008;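 active = mean inhibition above 46.5%, the solvent-only control mean plus 3 SD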;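 also: 0% = DMSO-treated cells and 100% = Gossypol at 36 µM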). Conditions: HEK293 GAL4-SRC2 luciferase reporter, at 8.9 µM, stronger effect = higher value.
The target in assay [5] is Nuclear receptor coactivator 1 (Homo sapiens) (UniProt Q15788). Put plainly: SRC1 coactivator transcriptional activity inhibitors, confirmation, cell-based, luminescence, quadruplicate (AID 588820).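 Also: 0% = DMSO wells and 100% = gossypol 36 µM treated wells.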 Particulars: HEK293 GAL4-SRC1 luciferase reporter, at 3.6 µM, stronger effect = higher value.
Assay [6] can be described thus: VP16 transactivation inhibitors, counter-screen for SRC1 inhibitor project, cell-based, luminescence, high throughput (AID 588824; in the data active = inhibition above about 25%). Particulars: cell-based VP16 transactivation luciferase luminescence; at 3.6 µM; stronger effect = higher value.
A short description of assay [7]: Gal4-VP16 luciferase reporter inhibitors, counter-screen for COUP-TFII antagonist project, cell-based, luminescence, HEK293 (AID 687007; in the data active = inhibition above about 13%). Conditions: at 8.5 µM, stronger effect = higher value.
Assay [8] concerns the target COUP transcription factor 2 (Homo sapiens) (UniProt P24468). As to the kind of experiment: NR2F2 transcriptional activity inhibitors, confirmation, cell-based, luciferase reporter, HEK293, triplicate (AID 687008;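 active = mean inhibition over three repeats above a set limit taken from the earlier primary screen, cut at about 38% in these data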;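 also: 100% = cells given the luciferase reporter alone without the COUP-TF2 vector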). Conditions: HEK293 NGFI-A luciferase reporter, luminescence; at 8.5 µM; stronger effect = higher value.
The target of assay [9] is Galanin receptor type 2 (Homo sapiens) (UniProt O43603). Put plainly: GALR2 antagonists, retest of hits, confirmation, cell-based (AID 866; in the data active = inhibition above about 27%;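 also: cells stimulated with galanin at about its EC80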). Conditions: GALR2-expressing cells, antagonist mode, at 4 µM, stronger effect = higher value.
Assay [10] in a line: inhibitors of NFAT-driven beta-lactamase reporter, confirmation, counter-screen for GALR2 antagonist project, CHO NFAT-bla cells, FRET readout (AID 867;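 active = inhibition above the mean inhibition across tested compounds plus 3 SD, cut at about 27% in these data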;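 also: 0% = 500 nM thapsigargin stimulated wells and 100% = unstimulated BSA only wells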). Conditions: thapsigargin-stimulated, at 4.2 µM, stronger effect = higher value.

A number with no mark means an inactive call. The list shows a part of the results. The source made the active and inactive calls.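 The calls were made as follows, unless noted: active = mean inhibition above 46.68%, the untreated control wells mean plus 3 SD; inactive = the rest.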

Sequence of Nuclear receptor coactivator 3 (Homo sapiens) (Q9Y6Q9 whole entry, looked up, the tested form may be a part): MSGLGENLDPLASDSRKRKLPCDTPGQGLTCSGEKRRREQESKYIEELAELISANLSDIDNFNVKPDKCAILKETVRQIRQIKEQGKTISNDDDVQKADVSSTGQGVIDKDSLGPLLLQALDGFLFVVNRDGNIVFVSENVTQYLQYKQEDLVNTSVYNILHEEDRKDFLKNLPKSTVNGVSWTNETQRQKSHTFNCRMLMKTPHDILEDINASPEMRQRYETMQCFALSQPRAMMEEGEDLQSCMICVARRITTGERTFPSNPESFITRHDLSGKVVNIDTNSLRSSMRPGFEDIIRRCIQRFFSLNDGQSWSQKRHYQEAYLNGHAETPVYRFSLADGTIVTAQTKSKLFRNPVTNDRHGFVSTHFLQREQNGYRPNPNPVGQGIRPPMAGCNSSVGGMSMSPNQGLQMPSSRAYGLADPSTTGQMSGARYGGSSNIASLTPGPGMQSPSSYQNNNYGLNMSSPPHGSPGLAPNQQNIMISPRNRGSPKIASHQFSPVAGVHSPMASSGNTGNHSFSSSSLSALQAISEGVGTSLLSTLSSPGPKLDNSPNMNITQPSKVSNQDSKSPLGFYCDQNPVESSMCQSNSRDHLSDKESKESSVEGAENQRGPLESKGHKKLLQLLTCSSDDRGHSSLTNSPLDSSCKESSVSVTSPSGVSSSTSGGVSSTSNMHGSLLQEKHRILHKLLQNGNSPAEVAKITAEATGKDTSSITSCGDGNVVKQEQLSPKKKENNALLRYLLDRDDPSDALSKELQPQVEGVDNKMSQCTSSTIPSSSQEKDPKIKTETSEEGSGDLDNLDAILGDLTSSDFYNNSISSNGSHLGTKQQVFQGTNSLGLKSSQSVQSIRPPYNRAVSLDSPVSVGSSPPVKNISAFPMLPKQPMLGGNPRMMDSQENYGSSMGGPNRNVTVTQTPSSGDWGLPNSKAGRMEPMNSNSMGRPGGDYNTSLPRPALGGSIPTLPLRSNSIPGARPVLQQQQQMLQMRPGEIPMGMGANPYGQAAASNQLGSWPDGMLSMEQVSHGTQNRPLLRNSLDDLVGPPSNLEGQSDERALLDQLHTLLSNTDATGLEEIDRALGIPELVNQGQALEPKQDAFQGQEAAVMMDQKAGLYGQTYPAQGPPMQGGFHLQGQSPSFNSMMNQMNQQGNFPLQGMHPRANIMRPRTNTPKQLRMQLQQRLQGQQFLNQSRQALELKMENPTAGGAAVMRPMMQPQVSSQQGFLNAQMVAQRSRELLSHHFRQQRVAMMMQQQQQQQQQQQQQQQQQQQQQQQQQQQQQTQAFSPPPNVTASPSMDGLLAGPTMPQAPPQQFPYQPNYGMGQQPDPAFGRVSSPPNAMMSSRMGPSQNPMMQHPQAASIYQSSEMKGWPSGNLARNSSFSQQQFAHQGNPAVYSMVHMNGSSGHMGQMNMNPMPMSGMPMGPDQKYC
Sequence of Nuclear receptor coactivator 2 (Homo sapiens) (Q15596 whole entry, looked up, the tested form may be a part): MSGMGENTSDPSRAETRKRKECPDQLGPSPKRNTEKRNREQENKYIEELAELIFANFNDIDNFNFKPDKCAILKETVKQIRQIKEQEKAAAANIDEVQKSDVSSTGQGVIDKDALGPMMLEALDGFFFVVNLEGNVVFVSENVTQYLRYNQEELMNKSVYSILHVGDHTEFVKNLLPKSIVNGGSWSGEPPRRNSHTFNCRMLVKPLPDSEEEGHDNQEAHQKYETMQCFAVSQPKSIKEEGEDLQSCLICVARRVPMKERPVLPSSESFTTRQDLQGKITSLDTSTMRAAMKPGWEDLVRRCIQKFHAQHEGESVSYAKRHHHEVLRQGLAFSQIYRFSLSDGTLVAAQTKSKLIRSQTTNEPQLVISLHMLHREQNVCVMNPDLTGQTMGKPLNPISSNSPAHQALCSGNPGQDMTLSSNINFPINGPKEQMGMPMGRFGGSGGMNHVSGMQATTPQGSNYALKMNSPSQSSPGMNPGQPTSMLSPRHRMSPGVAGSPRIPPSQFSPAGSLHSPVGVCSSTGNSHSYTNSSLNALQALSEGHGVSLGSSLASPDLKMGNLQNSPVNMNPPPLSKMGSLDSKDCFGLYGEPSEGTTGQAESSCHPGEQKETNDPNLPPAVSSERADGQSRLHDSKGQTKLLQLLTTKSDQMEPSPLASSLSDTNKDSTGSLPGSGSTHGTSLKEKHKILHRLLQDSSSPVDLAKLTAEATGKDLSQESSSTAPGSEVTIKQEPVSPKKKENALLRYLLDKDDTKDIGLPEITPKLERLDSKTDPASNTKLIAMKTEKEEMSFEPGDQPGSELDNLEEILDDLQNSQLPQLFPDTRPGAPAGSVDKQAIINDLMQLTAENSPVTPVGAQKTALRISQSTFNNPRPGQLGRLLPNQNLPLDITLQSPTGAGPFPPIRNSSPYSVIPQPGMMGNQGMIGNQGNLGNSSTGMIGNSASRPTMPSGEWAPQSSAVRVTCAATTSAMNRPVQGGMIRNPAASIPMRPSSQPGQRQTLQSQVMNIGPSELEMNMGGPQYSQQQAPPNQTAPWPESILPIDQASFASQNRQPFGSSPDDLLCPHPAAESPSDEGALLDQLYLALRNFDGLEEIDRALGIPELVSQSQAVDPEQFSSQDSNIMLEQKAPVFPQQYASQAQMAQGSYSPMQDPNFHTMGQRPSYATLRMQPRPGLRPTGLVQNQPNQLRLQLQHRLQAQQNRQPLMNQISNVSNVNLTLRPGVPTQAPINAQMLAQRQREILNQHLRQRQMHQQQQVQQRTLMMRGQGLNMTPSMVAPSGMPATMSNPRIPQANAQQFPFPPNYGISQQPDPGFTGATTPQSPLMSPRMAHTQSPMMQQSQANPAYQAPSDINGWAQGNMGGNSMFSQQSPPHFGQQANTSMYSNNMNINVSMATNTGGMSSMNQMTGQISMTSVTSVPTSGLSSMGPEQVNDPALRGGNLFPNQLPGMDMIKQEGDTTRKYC
Sequence of Nuclear receptor coactivator 1 (Homo sapiens) (Q15788 whole entry, looked up, the tested form may be a part): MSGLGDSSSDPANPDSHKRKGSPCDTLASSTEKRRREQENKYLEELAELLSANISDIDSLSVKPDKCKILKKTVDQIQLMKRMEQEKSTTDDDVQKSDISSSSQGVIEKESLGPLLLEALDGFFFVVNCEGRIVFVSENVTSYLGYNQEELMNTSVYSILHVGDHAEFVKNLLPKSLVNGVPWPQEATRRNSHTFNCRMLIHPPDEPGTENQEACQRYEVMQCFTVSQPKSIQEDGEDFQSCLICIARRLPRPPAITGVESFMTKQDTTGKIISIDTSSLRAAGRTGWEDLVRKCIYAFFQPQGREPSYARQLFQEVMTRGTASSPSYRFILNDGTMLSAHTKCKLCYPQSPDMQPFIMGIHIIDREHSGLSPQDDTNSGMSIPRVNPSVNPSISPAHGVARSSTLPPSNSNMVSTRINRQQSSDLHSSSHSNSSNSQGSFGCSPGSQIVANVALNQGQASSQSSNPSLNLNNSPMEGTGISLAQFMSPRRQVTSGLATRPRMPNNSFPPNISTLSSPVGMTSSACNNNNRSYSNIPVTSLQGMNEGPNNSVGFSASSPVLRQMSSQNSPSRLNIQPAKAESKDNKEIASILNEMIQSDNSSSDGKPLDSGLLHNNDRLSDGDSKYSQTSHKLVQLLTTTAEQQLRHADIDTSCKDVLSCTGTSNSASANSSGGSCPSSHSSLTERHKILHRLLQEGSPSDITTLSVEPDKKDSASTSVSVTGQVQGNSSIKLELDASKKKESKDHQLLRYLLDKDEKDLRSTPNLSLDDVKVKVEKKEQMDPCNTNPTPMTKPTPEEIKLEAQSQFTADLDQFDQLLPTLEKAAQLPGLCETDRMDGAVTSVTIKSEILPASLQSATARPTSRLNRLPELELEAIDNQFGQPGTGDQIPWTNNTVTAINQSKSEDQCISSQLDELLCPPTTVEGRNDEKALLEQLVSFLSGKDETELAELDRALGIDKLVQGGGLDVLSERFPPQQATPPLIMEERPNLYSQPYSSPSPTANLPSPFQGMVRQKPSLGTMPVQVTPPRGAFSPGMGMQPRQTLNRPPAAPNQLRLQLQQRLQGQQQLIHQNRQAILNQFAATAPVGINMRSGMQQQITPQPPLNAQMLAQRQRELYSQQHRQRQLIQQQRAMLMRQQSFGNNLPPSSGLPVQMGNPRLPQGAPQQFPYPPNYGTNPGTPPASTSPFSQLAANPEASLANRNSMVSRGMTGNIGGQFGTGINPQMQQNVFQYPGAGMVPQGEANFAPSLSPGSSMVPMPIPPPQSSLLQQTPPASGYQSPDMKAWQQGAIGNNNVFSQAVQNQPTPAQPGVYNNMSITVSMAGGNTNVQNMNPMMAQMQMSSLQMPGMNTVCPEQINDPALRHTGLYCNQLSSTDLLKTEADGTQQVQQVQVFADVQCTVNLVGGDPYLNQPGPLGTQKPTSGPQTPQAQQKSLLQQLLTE
Sequence of COUP transcription factor 2 (Homo sapiens) (P24468 whole entry, looked up): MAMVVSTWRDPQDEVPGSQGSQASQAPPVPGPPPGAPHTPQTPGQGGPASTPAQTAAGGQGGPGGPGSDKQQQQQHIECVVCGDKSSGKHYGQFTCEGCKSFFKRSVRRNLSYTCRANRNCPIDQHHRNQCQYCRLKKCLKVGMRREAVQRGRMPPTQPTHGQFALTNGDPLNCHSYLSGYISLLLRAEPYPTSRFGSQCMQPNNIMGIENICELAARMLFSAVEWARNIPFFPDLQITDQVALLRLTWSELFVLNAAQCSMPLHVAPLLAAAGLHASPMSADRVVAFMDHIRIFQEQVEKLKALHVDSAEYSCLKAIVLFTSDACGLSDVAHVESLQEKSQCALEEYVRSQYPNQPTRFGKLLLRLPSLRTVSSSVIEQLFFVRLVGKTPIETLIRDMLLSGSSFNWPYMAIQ
Sequence of Galanin receptor type 2 (Homo sapiens) (O43603 whole entry, looked up): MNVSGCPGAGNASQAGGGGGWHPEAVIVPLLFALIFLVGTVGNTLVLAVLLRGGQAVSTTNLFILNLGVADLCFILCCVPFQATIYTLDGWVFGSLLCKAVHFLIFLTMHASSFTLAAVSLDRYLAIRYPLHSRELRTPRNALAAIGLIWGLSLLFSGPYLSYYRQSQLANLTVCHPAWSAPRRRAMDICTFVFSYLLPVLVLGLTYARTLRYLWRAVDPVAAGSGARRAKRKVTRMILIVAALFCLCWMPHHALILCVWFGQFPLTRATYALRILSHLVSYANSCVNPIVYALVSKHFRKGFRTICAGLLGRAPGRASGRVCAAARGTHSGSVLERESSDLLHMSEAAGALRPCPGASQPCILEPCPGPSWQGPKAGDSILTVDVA

On to `COc1ccc(-c2noc(CCC(=O)NCCCN3CCC(Cc4ccccc4)CC3)n2)cc1`, for which the inhibition in assay [1] was -0.27%; in [2] it was 10.7%; in [3], -4.69%; in assay [4] it was 15.6%.

For the molecule `COc1cccc(C(c2c(NC(=O)c3ccco3)sc(C)c2C)N2CCOCC2)c1` (stereo unspecified), the results for the inhibition in assay [5] and in assay [6] were -6.24% and -1.54%, respectively.

As to `CCOC(=O)CSc1cc(-c2ccccc2)nc2ncnn12`, the inhibition in assay [5] was 17.9%; in assay [6] it was 4.7%.

For the molecule `CC(NC(=O)COC(=O)c1cccs1)c1ccccc1` (stereo unspecified), the inhibition in assay [5] is 15.5%; in assay [6], 13.6%.

For the molecule `Cc1ccc(OCCN2CCN(C(=O)CCC(=O)Nc3nnc(CC(C)C)s3)CC2)cc1`, the inhibition in assay [5] is 2.56%; in assay [6], 11.8%.

Turning to `CCOc1ccc(C(=O)C(CCC(CN(C)C)C(=O)c2ccc(OCC)cc2)CN(C)C)cc1` (stereo unspecified), the inhibition is -1.23% in [1], 34.5% (active) in assay [2], 42.6% (active) in assay [3] and 54.2% (active) in [4].

Regarding `Brc1ccc2ncnc(NCc3ccco3)c2c1`, the inhibition was 32.1% in [5] and 31.2% (active) in [6].

As to `CCOc1ccc(CCNC(=O)COC(=O)c2cc(OC)c(OC)cc2[N+](=O)[O-])cc1OCC`, the inhibition was -11.8% in [5] and -2.67% in assay [6].

On to `Cc1ccc(NC(=O)c2ccccc2NS(=O)(=O)c2ccc(F)cc2)cc1S(=O)(=O)N1CCCCC1`, for which the inhibition is 12.2% in assay [1], 24% in assay [2], 10.3% in assay [3] and 27.6% in [4].

For the molecule `COc1ccc(S(=O)(=O)N(C)c2ccc(C(=O)NCc3ccco3)cc2)cc1OC`, the inhibition was -12.2% in assay [5] and -0.34% in assay [6].

For the molecule `O=C1c2cccc(NCCCNCCO)c2C(=O)c2cccc(NCCCNCCO)c21`, the inhibition in assay [5] is 7.28%; in [6] it was 16.3%.

For `Cc1cc2[nH]c(=O)c(=O)[nH]c2cc1S(=O)(=O)NC1CCC(C)CC1` (stereo unspecified), the inhibition in assay [5] was -3.97%; in assay [6], -2.19%.

Regarding `Cn1ccnc1SCC(=O)NC1(C#N)CCCCC1`, the inhibition in assay [5] was -19.4%; in assay [6], -3.8%.

Consider `Cc1cccc(NC(=O)CSCC(=O)N2CCCc3ccccc32)c1`, for which the inhibition in [5] is -14.1%; in [6], -4.48%.

Consider `CCOC(=O)N1CCc2c(sc(NC(=O)CN3CCOCC3)c2C(=O)Nc2ccccc2)C1`, for which the inhibition in [5] is -17.7%; in assay [6] it was -5.16%.

Regarding `Cc1ccc(C)c(N2CCN(C(=O)CCCCCn3c(=S)[nH]c4ccc(N5CCOCC5)cc4c3=O)CC2)c1`, the inhibition in assay [1] was 60.6% (active); in [2] it was 73.1% (active); in assay [3] it was 69.7% (active); in [4], 60.8% (active); in [7] it was 15% (active); in assay [8] it was 90% (active).

In the case of `CCc1c(C)nc2c(C)cccc2c1SCCC#N`, the results for the inhibition in [5] and in assay [6] were 24.9% and 8.27%, respectively.

In the case of `Cc1cnc(C(=O)Nc2cccc3cccnc23)cn1`, the inhibition in assay [5] is -34.4%; in [6], -21.9%.

`CCOC(=O)c1c(NC(=O)C(C)N2CCN(C(=O)c3ccco3)CC2)sc2c1CCCC2` (stereo unspecified): the inhibition in assay [5] was 16.6%; in assay [6] it was 12%.

For `COc1cc(/C=C/C(=O)c2ccc3c(c2)OCCO3)cc(Br)c1OCC(=O)N(C)C`, the inhibition was 76.6% (active) in assay [1], 62.6% (active) in assay [2], 30.9% in assay [3] and 50.3% (active) in assay [4].

For the molecule `CCN(CC)S(=O)(=O)c1cccc(C(=O)N/N=C(\C)c2ccc(O)cc2O)c1`, the inhibition in assay [1] is 66.7% (active); in [2], 43.7% (active); in assay [3], 2.49%; in assay [4], 31.6%.

For `Cc1cc(Sc2nnc(N)s2)c2ccccc2n1`, the inhibition in [1] is -6.91%; in [2], 22.2%; in assay [3], 11.7%; in assay [4] it was 32%.

For `C=C1CCC[C@]2(C)C[C@H]3OC(=O)C(CN4CC(C)OC(C)C4)[C@H]3C[C@@H]12` (stereo partly specified), the inhibition is -0.94% in [5] and 2.96% in assay [6].

Take `CC(=O)c1cccc(NC(=O)c2ccc(CN3CCc4ccccc4C3)cc2)c1`: the figures for the inhibition in assay [5] and in assay [6] were -1.99% and 9.39%, respectively.

`Cc1nnnn1/C(=C\c1ccccc1)C(=O)OCC(=O)N1CC2(C)CC1CC(C)(C)C2` (stereo unspecified): the inhibition was 39% (active) in [9], 16.1% in [10], 22.4% in assay [1] and 44% (active) in assay [2].

In the case of `CC(C)(C)C(=O)Nc1ccc(-c2cc3cc(Cl)ccc3o2)cc1`, the inhibition in assay [1] is -53%; in assay [2], -26.2%; in [3], -83.9%; in assay [4], -30.7%.

In the case of `O=C(CN1CCN(Cc2ccc(Cl)cc2)C1=O)NCCCN1CCOCC1`, the figures for the inhibition in [5] and in assay [6] were -13.2% and -10.7%, respectively.

`Cc1c(/C(O)=C2\C(=O)C(=O)N(CCN(C)C)C2c2ccccc2)cnn1-c1ccccc1` (stereo unspecified): the inhibition in assay [1] was 15.8%; in assay [2], -3.19%; in [3], -15.3%; in [4] it was 10.1%.

On to `CN1C(=O)C(O)(C2CCCCCC2=O)c2ccccc21` (stereo unspecified), for which the inhibition was -7.54% in assay [5] and -0.98% in assay [6].

With `COc1ccc(COC(=O)C2=C(C)NC(=O)NC2c2ccc(F)cc2)cc1` (stereo unspecified), the inhibition is 34.1% in assay [1], 28.1% in assay [2], 10.2% in assay [3] and 31.4% in assay [4].

For `COc1ccc2cc3cc(C(=O)NCc4cccs4)oc3nc2c1`, the figures for the inhibition in [5] and in assay [6] were 4.16% and 39.4% (active), respectively.

On to `CCN(c1cccc(C)c1)c1ncnc2nc[nH]c12`, for which the inhibition was 35.9% in assay [1], 21.8% in [2], -7.68% in [3] and 28.4% in assay [4].

As for `Cc1cccc(Nc2nc(N)nc(CCl)n2)c1C`, the inhibition in assay [1] is 62.8% (active); in assay [2], 31.1% (active); in assay [3], 14.2%; in assay [4], 55.7% (active).

Take `COc1ccc(NC(=O)c2ccccc2Cl)cc1NC(=O)CN1CCOCC1`: the inhibition was -11.8% in assay [5] and -7.93% in assay [6].
